Assay results taken from PubChem BioAssay (EPA / NIEHS).
Activity calls are given as the source filed them. The calls were made as follows: active = hit-call score of the fitted dose curve at least 0.9, where 1 is the maximum; inactive = score below 0.9.

What was measured:
[1] = ATG_M_61_CIS: Attagene CIS-FACTORIAL HepG2 Assay for M61 Transcription Factor (Internal Marker) (AID 2282937); conditions: HepG2 Attagene CIS-FACTORIAL M61 internal marker reporter; actives raise or lower the signal
How it was run: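 Transfect HepG2 with MRTUs; dose 24 h; isolate RNA; reverse-transcribe with DNase I treatment; PCR-amplify, FAM-label and cut with HpaI for 2 h at 37 C; resolve by CE. Bidirectional fitting against DMSO.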

[2] = ATG_EGR_CIS: Attagene CIS-FACTORIAL HepG2 Assay for human Early Growth Response 1 (EGR1) (AID 2282938); conditions: HepG2 Attagene CIS-FACTORIAL EGR reporter mRNA; actives raise or lower the signal
How it was run: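 After a 24 h treatment of transiently transfected HepG2 cells, total RNA was reverse-transcribed and reporter sequences PCR-amplified, labelled and run on capillary electrophoresis. Reporters sit under cis-regulatory promoters sensing endogenous factors.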

[3] = ATG_ERE_CIS: Attagene CIS-FACTORIAL HepG2 Assay for Estrogen Response Element (ERE) (AID 2282940); conditions: HepG2 ERE cis-reporter, Attagene RNA transcript; actives raise or lower the signal
How it was run: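 HepG2, transient cis-reporter units, 24 h exposure. RNA isolated, oligo(dT) RT, reporter-specific PCR, FAM extension, HpaI cut, CE detection. Gain/loss-of-signal vs DMSO.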

[4] = ATG_Ets_CIS: Attagene CIS-FACTORIAL HepG2 Assay for human Erythroblast Transformation Specific (ETS) (AID 2282941); conditions: HepG2 ETS cis-reporter transcription, actives raise or lower the signal
How it was run: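 Bidirectional fit versus DMSO of reporter mRNA signal, detected by RT-PCR and capillary electrophoresis in HepG2 cells transiently transfected with cis-element reporters and dosed 24 h.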

[5] = molecular target: Hepatocyte nuclear factor 3-beta (Homo sapiens) (UniProt Q9Y261); assay: ATG_FoxA2_CIS: Attagene CIS-FACTORIAL HepG2 Assay for human Forkhead box A2 (FOXA2) (AID 2282942); conditions: HepG2 cis-reporter transcription factor activity, 24 h; actives raise or lower the signal
How it was run: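 24 h dosing of HepG2 bearing cis-reporter constructs; mRNA readout by RT-PCR/CE fluorescence; bidirectional fit, DMSO baseline.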

[6] = ATG_GATA_CIS: Attagene CIS-FACTORIAL HepG2 Assay for human GATA Binding Protein (AID 2282944); conditions: HepG2 GATA cis-element reporter, Attagene multiplex mRNA; actives raise or lower the signal
How it was run: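 DMSO serves as negative control and baseline for bidirectional fitting of reporter mRNA changes. HepG2 cells bearing transiently transfected cis-promoter reporters were exposed 24 h; transcripts detected via RT-PCR and capillary electrophoresis.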

[7] = ATG_GLI_CIS: Attagene CIS-FACTORIAL HepG2 Assay for human Zinc Finger Protein GLI1 (AID 2282945); conditions: HepG2, Attagene cis-factorial reporter mRNA, GLI element; actives raise or lower the signal
How it was run: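 Bidirectional curve fits relative to DMSO, using reporter mRNA levels from RT-PCR plus capillary electrophoresis. Cells were HepG2 transiently carrying cis-regulated reporter constructs, harvested 24 h after dosing.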

[8] = ATG_FoxO_CIS: Attagene CIS-FACTORIAL HepG2 Assay for human Forkhead box O (FoxO) (AID 2282943); conditions: HepG2 Attagene cis-reporter, FoxO element, mRNA; actives raise or lower the signal
How it was run: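 Endogenous transcription factor activity read from multiplexed cis-promoter reporter transcripts in transiently transfected HepG2, 24 h after dosing. Reporter RNA measured via RT-PCR plus capillary electrophoresis of FAM-labeled products; gain or loss relative to DMSO.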

[9] = molecular target: Bile acid receptor (Homo sapiens) (UniProt Q96RI1); assay: ATG_IR1_CIS: Attagene CIS-FACTORIAL HepG2 Assay for human Nuclear Receptor Subfamily 1 Group H Member 4 (NR1H4), IR1 submotif (AID 2282946); conditions: IR1 reporter transcription, actives raise or lower the signal
How it was run: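 HepG2 cells transiently transfected with multiplexed cis-element reporter units read endogenous transcription factor activity. After 24 h compound exposure, reporter mRNA was quantified by RT-PCR, fluorescent labelling, HpaI digestion and capillary electrophoresis; bidirectional fitting versus DMSO baseline.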

Measured: outcome

Sequence of Bile acid receptor (Homo sapiens) (Q96RI1 whole entry, looked up): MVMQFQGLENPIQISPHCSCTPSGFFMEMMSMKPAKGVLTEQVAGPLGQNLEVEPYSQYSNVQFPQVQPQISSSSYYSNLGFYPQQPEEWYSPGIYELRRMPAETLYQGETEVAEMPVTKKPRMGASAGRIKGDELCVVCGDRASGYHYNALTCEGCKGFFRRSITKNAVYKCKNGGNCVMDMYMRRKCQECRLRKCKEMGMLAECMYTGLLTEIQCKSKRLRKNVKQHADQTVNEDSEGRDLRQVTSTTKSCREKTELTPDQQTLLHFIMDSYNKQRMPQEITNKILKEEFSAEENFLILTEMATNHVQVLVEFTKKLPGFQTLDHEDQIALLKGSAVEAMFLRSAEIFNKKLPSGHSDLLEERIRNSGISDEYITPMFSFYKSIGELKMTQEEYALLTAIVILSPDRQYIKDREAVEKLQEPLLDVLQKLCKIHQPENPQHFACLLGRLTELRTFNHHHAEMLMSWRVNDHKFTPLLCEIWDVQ
Sequence of Hepatocyte nuclear factor 3-beta (Homo sapiens) (Q9Y261 whole entry, looked up): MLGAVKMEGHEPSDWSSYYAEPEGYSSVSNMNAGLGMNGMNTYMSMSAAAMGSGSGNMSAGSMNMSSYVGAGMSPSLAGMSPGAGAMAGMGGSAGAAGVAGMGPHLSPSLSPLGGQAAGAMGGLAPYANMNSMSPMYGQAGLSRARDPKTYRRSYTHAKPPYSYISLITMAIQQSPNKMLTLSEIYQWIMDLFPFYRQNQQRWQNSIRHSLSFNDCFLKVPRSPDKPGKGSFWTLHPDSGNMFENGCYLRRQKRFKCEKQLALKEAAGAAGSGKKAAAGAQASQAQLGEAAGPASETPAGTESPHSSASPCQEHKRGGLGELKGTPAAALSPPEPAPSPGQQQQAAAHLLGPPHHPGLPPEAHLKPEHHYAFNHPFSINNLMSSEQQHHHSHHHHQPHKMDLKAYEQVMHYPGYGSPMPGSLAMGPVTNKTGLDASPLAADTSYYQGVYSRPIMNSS

CC(Cc1ccc(OCC(=O)O)cc1)NCC(O)c1csc(C(F)(F)F)n1 (stereo unspecified)
not listed: [8] | [9]
inactive: all other assays above

ClC(Cl)c1ccccc1
not listed: [9]
inactive: all other assays above

Nc1ccc([N+](=O)[O-])cc1Cl
not listed: [5]
inactive: all other assays above

COP(N)(=S)OC
inactive: all assays above

CC(=O)CCc1ccc2c(c1)OCO2
inactive: all assays above
